# Lamin A splicing = qHTS Assay for Modulators of Lamin A Splicing | HeLa LMNA splicing GFP/RFP minigene ratio, 48 h | Potency, µM (highest dose often 46.1 µM), hits mostly inhibitors | 0.01% of 200,000 active | AID 1487, 2009; active means well fitted inhibition curve with a large enough effect in the signal ratio, with a control signal flat, not every such curve was filed as active; inconclusive means small, poorly fitted or top-dose-only effect, or effect the other way, or a change in a side signal; the % refers to the signal ratio
#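 S3 HeLa stable clones carrying a lamin A-EGFP splicing minigene plus DsRed2 were seeded at 600 cells/well in Opti-MEM with 2% FBS, pin-dosed and incubated 48 h at 37°C. Acumen cytometry (488 nm) gave the GFP/RFP total-intensity ratio.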
# IMPase Li cell = qHTS Assay for Identifying the Cell-Membrane Permeable IMPase Inhibitors: Potentiation with Lithium | CHO-M1 cells, IP1 TR-FRET (IP-One), carbachol + lithium | Potency, µM (highest dose often 59.4 µM), actives largely listed as inhibitors | 0.35% of 210,000 active | AID 1457, 2008; active means well fitted inhibition curve with a large enough effect; inconclusive means small, poorly fitted or top-dose-only effect; inactive means no such curve, though single readings can be large or run the other way;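 further: IP1 builds up when IMPase is blocked and the TR-FRET signal falls; nearly all actives have a fitted effect of over 50% in size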
#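 Lithium-sensitised IP1 accumulation assay; M1-expressing CHO cells treated 30 min at 37C with compound. Competitive antibody detection by time-resolved FRET followed a 10 min room-temperature lysis step.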
# IMPase inh = qHTS Assay for Identifying the Cell-Membrane Permeable IMPase Inhibitors. inhibition (IP1 accumulation), % at 46.1 µM. 120,000 tested, under 10 active. CHO-M1 cells, IP1 accumulation, HTRF TR-FRET ratio. AID 901, 2007; active means well fitted curve in the direction sought with a large enough effect in the signal ratio, not every such curve was filed as active; inconclusive means small, poorly fitted or top-dose-only effect, or a change in a side signal; inactive means no such curve, though single readings can be large or run the other way; the % refers to the signal ratio;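 further: cells stimulated with carbachol in lithium chloride buffer; higher means more IMPase inhibition seen as more IP1 and lower FRET ratio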
# Target sequence (P97697 whole entry, looked up): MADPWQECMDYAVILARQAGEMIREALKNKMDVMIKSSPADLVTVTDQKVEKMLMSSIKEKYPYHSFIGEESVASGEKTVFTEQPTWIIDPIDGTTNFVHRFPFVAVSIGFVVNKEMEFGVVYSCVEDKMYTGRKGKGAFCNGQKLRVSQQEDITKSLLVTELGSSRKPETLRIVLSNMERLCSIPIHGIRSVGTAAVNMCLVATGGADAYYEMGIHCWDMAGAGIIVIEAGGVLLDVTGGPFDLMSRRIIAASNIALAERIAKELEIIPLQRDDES
#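 The IP-One HTRF competitive assay in carbachol-stimulated CHO-M1 cells quantifies cellular IP1. Compounds spanned up to 46 uM final, and activity is expressed as AC50 from concentration-response fits of the ratio and donor data.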
# Numbers stand for hits; – = inactive; ? = inconclusive; · = no result given; [ ] = dose if it differs, or a comment. Shown is part of a subset that was picked to be rich in hits.
SMILES,Lamin A splicing,IMPase Li cell,IMPase inh
O=c1c(-c2cc(F)cc(F)c2)nc2cnc(N3CCNCC3)nc2n1C1CC1,?,–,·
Cn1c(-c2c(N)n(CCc3ccccc3)c3nc4ccccc4nc23)nc2ccccc21,?,–,–
COc1cc(-n2c(=O)c3ccccc3n(CC(=O)c3ccc(Br)cc3)c2=O)cc(OC)c1OC,?,22µM,·
COc1ccc2[nH]cc(CCNc3ccnc(-c4ccc(C(=O)N(C)C)cc4)n3)c2c1,?,–,·
O=c1c(-c2cc(F)cc(F)c2)nc2cnc(N3CCOCC3)nc2n1C1CC1,·,8.9µM,·
N[C@@H](Cn1cc(I)c(=O)n(Cc2ccc(C(=O)O)cc2)c1=O)C(=O)O,·,–,–
CC(=O)c1cc(-c2ccc(F)cc2)n(CCC(=O)Nc2nc3ccc(C)cc3s2)c1C,–,·,·
CC(=O)c1sc(NC(=O)C(C)C)nc1C,–,11µM,?
OCC#CCSc1nnc(-c2ccc(Br)cc2)o1,–,–,–
N#CCCCS(=O)(=O)c1ccccc1,·,–,·
CCc1cc2cc(C)c(C)cc2nc1SCC(=O)Nc1cc(C)on1,–,?,·
CCC(C)NC(=O)CSc1nc2ccc(N3CCOCC3)cc2c(=O)n1CCc1ccccc1 (stereo not drawn),–,–,–
Cc1cc(SCC(=O)Nc2ncc(Cl)cc2Cl)nc2ccccc12,?,–,–
CCC(=O)Nc1cc2nn(-c3ccc(OC)cc3)nc2cc1C,–,11.2µM,–
Cc1cc(N2C(=O)C(O)=C(C(=O)c3cccs3)C2c2ccccc2)no1 (stereo not drawn),–,14.1µM,?
COc1ccc2c(c1)c(CCN1C(=O)c3ccccc3C1=O)cn2C(=O)c1ccco1,–,8.91µM,–
CC(C)(C)c1nnc2sc(SC/C(O)=C(\C#N)c3nc4ccccc4[nH]3)nn2c1=O,–,12.6µM,–
COc1cc(NC(=O)C(CCSC)NS(=O)(=O)c2ccc3c(c2)oc(=O)n3C)cc(OC)c1 (stereo not drawn),–,·,·
COc1ccc(C)cc1NC(=O)N1CCCc2ccccc21,·,25.1µM,·
COc1ccc(-n2nc3cc(C)c(NC(=O)c4ccc(-c5ccc(Cl)cc5)o4)cc3n2)cc1,·,·,–
O=C1c2ccccc2C(=O)N1Cc1nn2c(-c3ccc(Cl)cc3)nnc2s1,–,11µM,?
CCCCOc1ccc(C(=O)Nc2ccc3c(c2)CCCN3S(=O)(=O)c2ccc(C)cc2)cc1,–,·,·
N#Cc1c(-c2ccccc2Cl)cc(-c2ccccc2)[nH]c1=S,–[9.22 µM],–,·
O=C(Nc1ccc(F)cc1)c1ccc(COc2ccccc2)cc1,?,13µM,·
Cc1ccc(Cn2ccc(NC(=O)c3cc(-c4ccccc4)on3)n2)cc1,–,–,–
SMILES,Lamin A splicing,IMPase Li cell,IMPase inh
O=C(COc1ccc(Cl)cc1Cl)Nc1ccc(C(=O)OC2CCCCC2)cc1,·,·,–
Cc1nn(-c2ccccc2)c2nc(C3CC3)cc(C(=O)Nc3ccc(F)cc3)c12,–,·,·
COc1ccc(-c2ccc(C(=O)O)c(=O)[nH]2)cc1,–[9.22 µM],3.16µM,·
CCCCOc1ccc(C(=O)N2CCN(CCc3ccncc3)CC2)cc1,–,·,·
COC(=O)CSc1nc(-c2cccs2)ccc1C#N,–,25µM,?
C/C=C1\C(=O)C[C@H]2[C@@H]3CCC4=CC(=O)CC[C@]4(C)[C@H]3CC[C@]12C,·,–,·
O=C1C(C=Nc2ccccc2O)=C(O)c2ccccc21,?,–,–
COc1ccc(/C=C(\C#N)c2nc(-c3ccc(Cl)c(Cl)c3)cs2)cc1OC,·,·,–
COc1ccc2nc(SCC(C)=O)c(C#N)cc2c1,–,–,·
CC(=O)c1sc(Nc2ccccn2)nc1C,?,14µM,?
COC(=O)c1ccc2nc(-c3ccc(S(C)(=O)=O)cc3)cn2c1,–,11.2µM,·
COc1cccc(C(=O)CC2(O)C(=O)Nc3ccc(Cl)cc32)c1 (stereo not drawn),·,·,–
CCOc1ccc2nc(SCC(=O)N3CCCCCC3)c(C#N)cc2c1,–,–,–
CCn1c(=S)ccc2ccc(OC)cc21,–,?,?
CCNC(=O)[C@H]1O[C@@H](n2cnc3c(N)nc(NCCc4ccc(CCC(=O)O)cc4)nc32)[C@H](O)[C@H]1O,?,–,·
c1ccc(Cc2nn3c(C4COc5ccccc5O4)nnc3s2)cc1 (stereo not drawn),–,–,–
COc1ccccc1-c1nn2c(C3COc4ccccc4O3)nnc2s1 (stereo not drawn),?,32µM,–
C[C@@H]1C(=O)OC2C[C@@]34[C@H]5C[C@@H](C(C)(C)C)[C@@]36C(O)C(=O)O[C@H]6O[C@@]4(C(=O)O5)[C@]21O (stereo partly drawn),·,–,·
COc1ccccc1-c1nn2c(C(F)(F)F)nnc2s1,–,7.9µM,–
